From the supplement of paper PMC12350171 come the findings set out here.

Where a name gives a salt, the structure may show the parent alone. Values without a mark were called inactive.

Settings in all cases: 20 µM
The test system of test [1] is Haemophilus parainfluenzae. Kind of test: growth AUC normalised to DMSO control (fraction of control); higher = less growth inhibition, active = hit call of the paper. An outline of the steps:
(§1)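 Hemin and NAD were added to the medium for Haemophilus parainfluenzae. All pathogens, after two anaerobic passages, were inoculated at a starting OD578 of 0.01 into pre-reduced mGAM plates with 20 μM compound and 1% DMSO under breathable seals, and OD578 was read hourly for 24 h in three biological replicates. AUC of each growth curve was obtained with the trapezoidal rule up to the exponential-to-stationary transition and normalised to DMSO controls from the same plate.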

Test [2] relates to Salmonella enterica typhimurium. Described as above. Put shortly: as §1
For the next test, the system named is Shigella flexneri. The description is as above. Put shortly:
as §1

The test system of a further test is Vibrio cholerae. Described as above. Put shortly: as §1
In test [3] the test system is Yersinia pseudotuberculosis. The description is as above. An outline of the steps:
as §1

For the next test, the system named is P. vulgatus RND KO. The experiment in a line: growth AUC normalised to DMSO control (median) (fraction of control); higher = less growth inhibition, active = hit call of the paper. An outline of the steps:
(§2)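 For normalised area under the curve, growth curves were truncated at entry into stationary phase, integrated by the trapezoidal rule and divided against vehicle wells on the same plate. The curves came from strains passaged twice overnight without oxygen and then grown in mGAM in 96-well plates at a starting OD578 of 0.01. Each well held an approved-drug library compound at 20 μM with 1% DMSO, and OD578 was read hourly for 24 h in an anaerobic incubator. Values are medians of three biological replicates.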

A further test has as its system P. vulgatus WT. The description is as above. An outline of the steps:
as §2

In test [4] the test system is S. enterica typhimurium WT. The test is described as above. An outline of the steps:
as §2

The subject of test [5] is S. enterica typhimurium tolC KO. Described as above. Put shortly:
as §2
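For growth AUC normalised to DMSO control (median) in this document: active when median AUC fell below 0.1.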

`C[C@]12COC(=O)C[C@@H]1CC[C@@H]1[C@@H]2CC[C@@]2(C)[C@H]1CC[C@]2(C)O` [Oxandrolone]: the “growth AUC normalised to DMSO control” value was 0.995 in [1]; 1.01 in test [2]; 1 with Shigella flexneri; 1 in the test with Vibrio cholerae; 0.963 in test [3]; 1.03 with P. vulgatus RND KO. For the same molecule, the “growth AUC normalised to DMSO control” value with P. vulgatus WT was 1.05; in [4], 1.01; in test [5] it was 0.991.
For the molecule `C[N+](C)(C)CCCCCCCCCC[N+](C)(C)C` [Decamethonium bromide], the “growth AUC normalised to DMSO control” value is 1.03 in test [1]; 1 in test [2]; 1.03 with Shigella flexneri; 1.07 with Vibrio cholerae; 1 in test [3]; 0.997 with P. vulgatus RND KO. The “growth AUC normalised to DMSO control” value was 1.07 with P. vulgatus WT, 1.01 in test [4] and 1 in test [5].
As for `CC(=O)OC1CN2CCC1CC2` (stereo unspecified) [Aceclidine hydrochloride], the “growth AUC normalised to DMSO control” value in [1] was 1.02; in test [2], 1; with Shigella flexneri it was 1.01; with Vibrio cholerae it was 1.03; in test [3], 0.994; in the test on P. vulgatus RND KO, 0.994. The “growth AUC normalised to DMSO control” value in the test with P. vulgatus WT is 1.03; in test [4], 1.01; in test [5] it was 0.999.
`CC(CCc1ccccc1)NC(C)C(O)c1ccc(O)cc1` (stereo unspecified) [Nylidrin]: the “growth AUC normalised to DMSO control” value in [1] was 0.988; in test [2], 0.987; in the test on Shigella flexneri, 0.994; in the test with Vibrio cholerae, 0.983; in test [3], 0.993; with P. vulgatus RND KO, 1. The “growth AUC normalised to DMSO control” value in the test on P. vulgatus WT is 0.998; in [4] it was 1; in test [5], 0.991.
As for `O=c1[nH]c2ccccc2n1CCCN1CCC(n2c(=O)[nH]c3cc(Cl)ccc32)CC1` [Domperidone], the “growth AUC normalised to DMSO control” value in [1] was 1.02; in test [2], 1.01; in the test with Shigella flexneri, 0.985; in the test with Vibrio cholerae it was 1.03; in test [3], 1; with P. vulgatus RND KO, 1. In addition, the results for the “growth AUC normalised to DMSO control” value (in the test with P. vulgatus WT; in test [4]; in test [5]) were 1, 1 and 0.979, respectively.
Regarding `COc1cccc(C2(O)CCCCC2CN(C)C)c1` (stereo unspecified) [Tramadol hydrochloride], the “growth AUC normalised to DMSO control” value in test [1] is 0.971; in test [2] it was 0.98; in the test on Shigella flexneri, 0.992; in the test with Vibrio cholerae, 0.983; in test [3], 0.994; with P. vulgatus RND KO it was 0.988. Besides, the “growth AUC normalised to DMSO control” value in the test with P. vulgatus WT was 0.989; in [4] it was 0.986; in test [5] it was 0.986.
For `CCC1(CC)C(=O)C=CNC1=O` [Pyrithyldione], the “growth AUC normalised to DMSO control” value was 1.01 in test [1]; 0.992 in test [2]; 1 with Shigella flexneri; 1.05 in the test on Vibrio cholerae; 1 in test [3]; 1.01 in the test on P. vulgatus RND KO. For the same molecule, the “growth AUC normalised to DMSO control” value is 1 in the test on P. vulgatus WT, 1.02 in test [4] and 0.998 in test [5].
For `CC(NC(C)(C)C)C(=O)c1cccc(Cl)c1` (stereo unspecified) [Bupropion hydrochloride], the “growth AUC normalised to DMSO control” value in test [1] was 1.01; in [2], 1; with Shigella flexneri it was 1.05; in the test on Vibrio cholerae, 1.05; in test [3], 1.01; in the test on P. vulgatus RND KO, 1.03. Moreover, the entries for the “growth AUC normalised to DMSO control” value (in the test on P. vulgatus WT; in test [4]; in [5]) were 1.03, 0.996 and 1, respectively.
For the molecule `NCCc1c[nH]c2ccc(O)cc12` [Serotonin hydrochloride], the “growth AUC normalised to DMSO control” value in test [1] is 1.07; in test [2], 0.983; with Shigella flexneri it was 1.02; with Vibrio cholerae, 1.06; in test [3], 0.981; in the test on P. vulgatus RND KO, 1.04. Besides, the “growth AUC normalised to DMSO control” value was 1.08 in the test with P. vulgatus WT, 1 in test [4] and 0.998 in [5].
On to `C#CCN(C)[C@H](C)Cc1ccccc1` [Selegiline hydrochloride], for which the “growth AUC normalised to DMSO control” value is 0.985 in test [1]; 1.02 in [2]; 1.05 in the test on Shigella flexneri; 1.01 with Vibrio cholerae; 1.03 in test [3]; 1.03 in the test on P. vulgatus RND KO. In addition, the “growth AUC normalised to DMSO control” value with P. vulgatus WT was 1.05; in test [4], 1; in [5], 1.01.
In the case of `CNCC(O)c1ccc(O)cc1` (stereo unspecified) [Synephrine], the “growth AUC normalised to DMSO control” value in test [1] was 1.04; in [2], 1.01; in the test with Shigella flexneri, 1.05; in the test on Vibrio cholerae, 1.03; in test [3], 1.01; in the test with P. vulgatus RND KO it was 0.984. The “growth AUC normalised to DMSO control” value was 0.984 with P. vulgatus WT, 1 in [4] and 0.999 in test [5].
`CN(C)[C@@H]1C(=O)C(C(N)=O)=C(O)[C@@]2(O)C(=O)C3=C(O)c4c(O)ccc(Cl)c4[C@@](C)(O)[C@H]3C[C@@H]12` [Chlortetracycline hydrochloride]: the “growth AUC normalised to DMSO control” value was 0.0445 (active) in test [1]; 0.00172 (active) in test [2]; 0.0163 (active) with Shigella flexneri; 0.0321 (active) in the test with Vibrio cholerae; 0.0311 (active) in test [3]; 0.0183 (active) with P. vulgatus RND KO. In addition, the “growth AUC normalised to DMSO control” value in the test with P. vulgatus WT was 0.0152 (active); in test [4], 0.00367 (active); in test [5], 0.00506 (active).
Regarding `CCC1(c2cccc(O)c2)CCCCN(C)C1` (stereo unspecified) [Meptazinol hydrochloride], the “growth AUC normalised to DMSO control” value in test [1] is 0.961; in test [2] it was 0.983; in the test on Shigella flexneri, 0.948; with Vibrio cholerae, 0.974; in test [3], 0.994; with P. vulgatus RND KO, 0.993. The “growth AUC normalised to DMSO control” value is 0.982 in the test with P. vulgatus WT, 0.998 in [4] and 1 in [5].
With `COc1ccc(Cc2nccc3cc(OC)c(OC)cc23)cc1OC` [Papaverine hydrochloride], the “growth AUC normalised to DMSO control” value in test [1] is 0.976; in test [2] it was 1; in the test on Shigella flexneri, 0.971; in the test with Vibrio cholerae, 0.944; in test [3], 0.997; in the test with P. vulgatus RND KO it was 0.997. Also, the “growth AUC normalised to DMSO control” value was 1.01 in the test on P. vulgatus WT, 1.01 in test [4] and 0.976 in [5].
